In the library only some 2% were active in any assay of this set; here they are far more common.
ASM inhibitor – inhibitors of human secretory acid sphingomyelinase; P17405; placental ASM, HMU-PC fluorogenic substrate, 60 min; Potency, µM (highest dose often 57.5 µM), for inactives: at the top dose activity change, negative = inhibition, most hits filed as inhibitors; actives 0.006% (n = 340,000); AID 504937
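qHTS format. ASM enzyme prepared from human placenta hydrolyses the fluorogenic substrate HMU-PC0 (9 uM final) over 60 min at 37 °C after a 10 min compound preincubation.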
Rango dissoc inh – prevents RanGTP from dissociating the Rango-importin beta complex; Biochemical FRET Rango-importin beta, RanGTP-induced dissociation; O95149+P62826; Potency, µM (highest dose often 46.1 µM), inactives show at the highest dose activity change, negative = inhibition; actives 0.071% (n = 340,000); AID 540253; calls by dose curve; also: % of control where 0% means no effect; nearly all actives have a fitted effect of over 45% in size
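Two FRET readings bracket the reaction: one 5 min after compound meets Rango–importin beta, another 45 min after RanGTP-RCC1 (0.6 uM Ran, 0.2 uM RCC1, 2 mM GTP) is added. Only the second defines inhibition.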
TDP43 rescue – inhibitors of TDP-43 toxicity in yeast; Potency, µM (doses to about 46.1 µM), for inactives: at the highest dose growth rescue (activation), most hits filed as activators; actives 1.8% (n = 410,000); AID 652104; TDP-43 expressing yeast growth rescue, BacTiter-Glo, 24 h; also: % of control where 0% means no effect; nearly all actives have a fitted effect of over 50% in size
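Growth rescue of TDP-43-toxic yeast measured as ATP luminescence (BacTiter-Glo). Cells grown to mid-log in raffinose, induced in galactose at OD600=0.02, exposed to compound 24 hr at 30 deg C.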
Abeta rescue – compounds reversing amyloid beta toxicity in yeast. actives 0.063% (n = 410,000). Potency, µM (doses to about 46.1 µM), hits mostly activators. yeast expressing A-beta42, growth rescue, OD600, 48 h; response scale: 0% DMSO, 100% iron-clioquinol control; also: nearly all actives have a fitted effect of over 55% in size
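Yeast A-beta toxicity model in growth medium with pinned compounds, 48 h at 30 C; growth read as absorbance at 600 nm. Normalized to FeCl3/clioquinol equimolar mix (positive) and DMSO (negative).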
Rango complex inh – inhibitors of Rango-importin beta complex formation. actives 0.031% (n = 340,000). Potency, µM (titrated, usually from 92.2 µM), for the others: at the top dose inhibition of complex formation. Q14974. Rango CFP/YFP FRET sensor + importin beta, 45 min; calls by dose curve;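 also: 0% = DMSO wells and 100% = buffer wells lacking importin beta; nearly all actives have a fitted effect of over 15% in size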
Target sequence (Q14974 whole entry, looked up): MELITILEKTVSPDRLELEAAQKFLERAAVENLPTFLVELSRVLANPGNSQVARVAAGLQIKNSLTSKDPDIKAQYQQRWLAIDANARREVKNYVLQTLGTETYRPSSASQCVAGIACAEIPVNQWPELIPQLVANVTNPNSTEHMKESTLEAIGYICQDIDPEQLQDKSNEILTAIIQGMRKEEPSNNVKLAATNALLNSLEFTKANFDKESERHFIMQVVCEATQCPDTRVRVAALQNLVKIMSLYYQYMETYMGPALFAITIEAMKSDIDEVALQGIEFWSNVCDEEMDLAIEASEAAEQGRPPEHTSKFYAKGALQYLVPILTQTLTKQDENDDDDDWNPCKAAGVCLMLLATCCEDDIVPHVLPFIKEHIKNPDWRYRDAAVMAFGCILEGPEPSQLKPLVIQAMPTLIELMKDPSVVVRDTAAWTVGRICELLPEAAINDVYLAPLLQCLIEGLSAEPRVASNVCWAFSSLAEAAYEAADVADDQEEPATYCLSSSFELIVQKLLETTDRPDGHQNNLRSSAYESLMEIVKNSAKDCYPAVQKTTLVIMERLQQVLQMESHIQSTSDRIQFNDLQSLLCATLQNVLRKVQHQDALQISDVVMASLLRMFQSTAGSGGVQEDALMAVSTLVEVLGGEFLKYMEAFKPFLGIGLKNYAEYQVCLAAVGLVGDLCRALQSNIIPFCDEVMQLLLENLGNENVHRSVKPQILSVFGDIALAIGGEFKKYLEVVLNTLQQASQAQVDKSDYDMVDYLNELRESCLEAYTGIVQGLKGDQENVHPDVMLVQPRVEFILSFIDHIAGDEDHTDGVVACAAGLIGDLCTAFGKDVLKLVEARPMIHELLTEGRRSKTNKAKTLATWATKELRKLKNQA
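FRET biosensor Rango (snurportin 1 IBB between N-terminal EYFP and C-terminal Cerulean), 50 nM in PBS/1 mM DTT/0.02% Tween-20/0.1% BSA, preincubated 5 min RT with compound; 0.125 microM importin beta added, 45 min RT, CFP/YFP FRET ratio read.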
aSyn rescue – alpha-synuclein toxicity inhibition in yeast; AID 652106; Potency, µM (highest dose often 46.1 µM), inactives show top-dose growth rescue (activation), usual class: activators; actives 0.14% (n = 370,000); Yeast expressing alpha-synuclein, growth rescue, BacTiter-Glo, 24 h; also: % of control where 0% means no effect; nearly all actives have a fitted effect of over 65% in size
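Screening used galactose-induced yeast with toxic alpha-synuclein levels, exposed to compound for 24 hr at 30 deg C. Cell growth, read with BacTiter-Glo luminescence, gave the measured signal.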
* = called active by the depositor; i = inactive; ? = inconclusive; / = not tested or not shown; [ ] = dose if it differs, or a comment. Unless noted, calls follow the shape of the dose curve; as a rule, active = well fitted curve in the direction sought with a large enough effect; inconclusive = small, poorly fitted or top-dose-only effect, or another doubt; inactive = no such curve, though single readings can be large; an effect the other way counts as inactive or inconclusive. Potency is read from the fitted curve at half-maximal effect.

SMILES	ASM inhibitor	Rango dissoc inh	TDP43 rescue	Abeta rescue	Rango complex inh	aSyn rescue
c1c[nH]c(CN2CCN(Cc3ncc[nH]3)CC2)n1	3%	0%	4µM*	i	-1%	11%
CC(C)Cn1c(N)c(C(=O)COC(=O)c2c(O)c(Cl)cc(Cl)c2Cl)c(=O)n(C)c1=O	-20%	-5%	25µM*	i	1%	-15%
O=C(Cc1ccccc1)N(Cc1cccnc1)c1nc2c(Cl)cccc2s1	/	/	20µM*	i	/	/
CN(Cc1ccccc1)S(=O)(=O)c1ccc2[nH]c3c(c2c1)CCCCC3	/	/	6%	i	/	/
Clc1ccc(Sc2cc(Cl)c(-c3ccccc3)nn2)cc1	-11%	-1%	7.9µM*	i	0%	-19%
Cc1ccccc1CNC(=O)c1oc2c(c1C)-c1[nH]ncc1CC2	/	/	?	i	/	/
CC(O)(c1ccccc1)c1nc(/C=C/c2ccccc2)cs1 (stereo not given)	/	/	35µM*	i	/	-27%
Cc1ccc(S(=O)(=O)N2[C@@H](c3ccc(F)cc3)C(C(=O)O)=CC[C@H]2c2cccc(Cl)c2)cc1	2%	-8%	22µM*	i	1%	0%
COc1ccccc1C(=O)N1CCN(c2cccc(C(F)(F)F)c2)CC1	0%	7%	14µM*	i	-1%	3%
O=C(NCCc1csc2nc(-c3ccc(F)cc3)nn12)c1ccco1	/	/	0%[9.22 µM]	i	/	/
CCCc1cc(=O)n2c(C(=O)Nc3ccc(OCC)cc3)c(C(=O)Nc3ccc(C)cc3)sc2n1	/	/	20%	i	/	/
Cc1ccccc1C(=O)NC1(C(F)(F)F)N=C(c2ccccc2)N(C2CCCCC2)C1=O (stereo not given)	/	/	6%	i	/	/
CCOc1ccccc1C(=O)OCC(=O)Nc1nnc(-c2ccccc2)o1	-1%	13%	22µM*	?	3%	?
O=C(CSCc1ccc(Cl)cc1)Nc1ccc2c(c1)OCCO2	-3%	6%	11µM*	i	-1%	5%
COc1ccc(C(=O)C[n+]2cccc3cc(Cl)ccc32)cc1	/	/	/	/	/	1%
COCCNC(=O)CSc1nc(-c2ccccc2)c(-c2ccccc2)o1	-1%	-5%	-11%	i	1%	-6%
COC(=O)c1ccccc1NC(=O)c1cc(-c2ccc(Cl)cc2)on1	/	/	9%	i	/	/
CCn1c(SCC(=O)Nc2nc(-c3ccccc3)cs2)nnc1-c1ccccc1O	?	1%	20µM*	i	-3%	14%
CCCOc1ccc(N2C(=O)CC(N(Cc3ccccc3)N=O)C2=O)cc1 (stereo not given)	-2%	1%	20µM*	i	0%	0%
C[n+]1ccnc2cc(Cl)ccc21	/	/	/	/	/	2%
Cn1ccc2cc(S(=O)(=O)N3CCN(C(=O)Nc4cccc(F)c4)CC3)ccc21	/	/	?	i	/	4%
Cc1c(C(=O)NCc2ccccc2Cl)sc2nc3n(c(=O)c12)CCCCC3	/	/	35µM*	i	/	/
CCc1ccc(OCC(=O)NCc2ccco2)c(Br)c1	3%	0%	13µM*	i	0%	-3%
COC(=O)c1sc(=S)n(Cc2ccccc2)c1C	-1%	1%	?	i	0%	2%
O=C(O)c1cccc(-n2cccc2/C=C2/NC(=O)N(c3ccc(Cl)cc3)C2=O)c1	2%	16µM*	1%	i	?	-1%
SMILES	ASM inhibitor	Rango dissoc inh	TDP43 rescue	Abeta rescue	Rango complex inh	aSyn rescue
Cc1cc(C)c2sc(N3CCN(C(=O)C4CC4)CC3)nc2c1	/	/	13µM*	i	/	/
CCn1nc(C)c2c(-c3ccccc3)cc(=O)n(C(C)C(=O)NCCc3ccc(Cl)cc3)c21 (stereo not given)	/	/	22µM*	i	/	/
CNc1ncnc2c1cnn2-c1ccc(C)c(C)c1	/	/	11µM*	i	/	/
CNS(=O)(=O)c1cn(CC(=O)N2CCN(c3ccc(C)cc3C)CC2)cc1S(=O)(=O)NC	/	/	0%	i	/	/
CCOc1cccc2cc(-c3nnc(NCc4ccc5c(c4)OCO5)s3)c(=O)oc12	61%	1.3µM*	4%	i	?	4%
CCC(C)(C)c1ccc(OCCCC[n+]2ccccc2)c(C(C)(C)CC)c1	-19%	9%	14µM*	i	6%	-34%
CC(Oc1cccc(Cl)c1)C(=O)Nc1ccc([N+](=O)[O-])cn1 (stereo not given)	-2%	0%	13µM*	i	-4%	-3%
O=C(OCCNc1nc(-c2ccccc2)nc2ccccc12)c1cccnc1	-3%	10%	4%	i	-3%	17%
Cc1nc(N2CCC(C)CC2)c2c(C)c(C(=O)Nc3ccc4c(c3)OCCO4)sc2n1	0%	7%	7.1µM*	i	0%	3%
CC(C)(C)c1ccc(OCCNC(=S)Nc2ccccc2)cc1	-2%	12%	13µM*	i	-1%	-1%
C=C1C=C(C)n2ncc(C(=O)N(CCc3ccccc3)Cc3ccccc3)c2N1	/	/	/	/	/	12%
CSC1=NCCN1C(=O)Cc1ccc(-c2ccccc2)cc1	-2%	-1%	?	i	-1%	?
O=C(Nc1ccccc1)C1COc2ccccc2O1 (stereo not given)	2%	-15%	8%	i	-3%	-9%
CNC(=O)Cn1cc(S(=O)(=O)Cc2ccccc2F)c2ccccc21	/	/	?	i	/	/
Cc1cccc(-c2nc(C)c(CCNC(=O)C(=O)Nc3cccc(Cl)c3C)s2)c1	/	/	5%	i	/	0%
Cc1ccc(/C=N\NC(=O)COc2ccc(C)cc2[N+](=O)[O-])cc1	-11%	4%	-18%[0.397 µM]	i	-3%	11%
O=C(CSc1nccn1Cc1ccc(F)cc1)NCc1ccco1	/	/	?	i	/	/
COC(=O)c1ccccc1NC(=O)C1CCCN(C(=O)c2cnn(-c3ccc(F)cc3)c2-n2cccc2)C1 (stereo not given)	/	/	35µM*	i	/	5%
Cc1ccc(Cn2cnc3c(oc4ccccc43)c2=O)cc1	/	/	0%[9.22 µM]	i	/	/
COc1ccc(-c2nn3c(=O)cc(CN4CCN(C(=O)c5ccc(C(C)(C)C)cc5)CC4)nc3s2)cc1	/	/	0%	i	/	/
CC(C)(C)C(=O)CSc1n[nH]c(-c2ccccc2)n1	/	/	/	/	/	-2%
CCOc1ccc(C(=O)NCC(c2ccc3c(c2)OCO3)N2CCN(c3ccccc3F)CC2)cc1 (stereo not given)	/	/	-12%	i	/	/
CCCCCc1ccc(-c2ccc(=O)[nH]n2)cc1	?	19%	18µM*	i	-1%	2%
COc1ccccc1N1CCN(C(=O)c2cc3c(=O)oc4ccc(C)cc4c3s2)CC1	/	/	-7%	i	/	/
O=C(O)c1cccc(N2C(=O)CSC2=S)c1	0%	1%	?	i	0%	35µM*
